Results: the supplement of paper PMC3334620
In all, about 33,000 sequences were measured (“E-score (-0.5 to 0.5)”: median about -0.017, highest 2% from about 0.3 on). The full list was thinned out, with the highest values kept by preference.

These sequences were tested against T1, Sut1 (UniProt P53032) (assay: PBM E-score (8-mer binding enrichment) (E-score (-0.5 to 0.5)); higher = stronger / more preferred TF binding). Conditions: protein concentration: 200 nM; construct: GST-full length.
T1 sequence: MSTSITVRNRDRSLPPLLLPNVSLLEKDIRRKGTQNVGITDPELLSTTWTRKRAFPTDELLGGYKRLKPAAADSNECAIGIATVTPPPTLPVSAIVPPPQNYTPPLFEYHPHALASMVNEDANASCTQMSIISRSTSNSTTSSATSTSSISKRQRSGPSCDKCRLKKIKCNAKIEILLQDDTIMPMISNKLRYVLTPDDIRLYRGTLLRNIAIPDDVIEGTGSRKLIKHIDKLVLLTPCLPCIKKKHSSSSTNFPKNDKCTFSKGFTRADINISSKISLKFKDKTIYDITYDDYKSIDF
Method: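 Universal 'all 10-mer' protein binding microarrays (Agilent AMADID 015681) probed with GST-tagged S. cerevisiae TFs (full-length or DBD) made by in vitro transcription/translation (PURExpress), about 100-200 nM. Bound TF was detected with fluorescent anti-GST. Each ungapped 8-mer (which stands for itself and its reverse complement) is scored by the PBM enrichment score (E-score), a modified Wilcoxon-Mann-Whitney statistic from -0.5 to +0.5, computed with the Universal PBM Analysis Suite. Scale: above 0.35 generally sequence-specific binding.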

| Sequence | PBM E-score |
| --- | --- |
| GGCTCCAA | 0.00981 |
| CAAAGAAA | 0.115 |
| ACCACACA | 0.109 |
| AAACGGTA | 0.0446 |
| AGAAATTA | 0.335 |
| AGTTAATC | 0.16 |
| CCCGTAGA | -0.245 |
| ACTAATCA | 0.139 |
| GAATAAAA | 0.242 |
| AACTTATA | 0.31 |
| GCTCCCAC | -0.109 |
| AGGCCTTA | -0.127 |
| AGGATTTG | 0.0444 |
| ACGGTGCC | -0.0952 |
| AGTTTACA | 0.106 |
| AAGGAGTG | -0.0821 |
| AATCGCAT | 0.0231 |
| CGATCCTC | -0.124 |
| GACTCCAC | 0.0104 |
| AGGACTAG | -0.0577 |
| CTCCGGCA | 0.423 |
| AGAGCGGG | -0.0998 |
| AAGCATAC | 0.164 |
| TATTCGGA | 0.352 |

| Sequence | PBM E-score |
| --- | --- |
| AGAGGGGG | -0.322 |
| AGATTCAT | 0.0265 |
| CTCTCGGC | -0.0324 |
| GTCAAGAA | 0.108 |
| CCTTCACC | -0.231 |
| TACAACAA | 0.286 |
| ACGGAGCT | 0.386 |
| AAACCTTA | 0.203 |
| CAGGTCAC | -0.398 |
| ACCACCGT | -0.0843 |
| CTACGGAA | 0.0897 |
| GCAACTAC | 0.0638 |
| GAATTCAC | 0.0262 |
| CTCCGCAA | 0.271 |
| CAAGCCAA | -0.059 |
| CTAATAAC | 0.14 |
| AGGCTGTG | -0.0562 |
| CCACAAAA | 0.0574 |
| AGCTATGC | -0.227 |
| AAATAAAA | 0.234 |
| TGTCCAAA | 0.124 |
| TCCGAAAA | 0.353 |
| ATACCGGA | 0.326 |
| TAAGCATA | 0.122 |

| Sequence | PBM E-score |
| --- | --- |
| CCGGAACC | 0.185 |
| CTCGGACA | 0.354 |
| CTCCGAAA | 0.46 |
| TACCGGAA | 0.298 |
| ATAACGGA | 0.341 |
| CAGCCCGA | -0.211 |
| CGTTTATC | 0.171 |
| CGGACATC | 0.406 |
| GTAATAAA | 0.284 |
| AAAACTAA | 0.353 |
| AGCAATTG | 0.175 |
| GACCTTCC | 0.0118 |
| AGGAGCCG | -0.281 |
| AATATATC | 0.322 |
| ATACGGTG | 0.0347 |
| GTCTCCGA | 0.338 |
| ATAATTTC | 0.242 |
| AGAATCCG | 0.00193 |
| CATAAAAA | 0.161 |
| CAACGGGA | 0.0235 |
| GTTGCGCA | -0.226 |
| GTCCTAGA | -0.141 |
| ACGGACTG | 0.22 |
| CGACGGAA | 0.116 |

| Sequence | PBM E-score |
| --- | --- |
| GGTCCGGA | 0.402 |
| CATCTTCG | -0.0746 |
| AGCTCCTG | -0.238 |
| AATTTTAT | 0.317 |
| CGGACTTA | 0.492 |
| GATAACAA | 0.205 |
| CAACCCGG | -0.157 |
| ATATAGAT | 0.272 |
| AAAATTTT | 0.236 |
| GCAAGAGA | -0.196 |
| TGCGTTAA | -0.00864 |
| ACGGAGAG | 0.247 |
| AGGGGTGG | -0.277 |
| ACTCCCAT | -0.0456 |
| AAGATGGC | -0.0118 |
| ACATCGCA | -0.067 |
| AGGATACT | -0.0531 |
| AACAATAC | 0.0474 |
| AACAATAT | 0.331 |
| CAAGCGGC | -0.0127 |
| ACAGCGTG | -0.171 |
| GGCCGAGA | 0.0849 |
